The values that follow come from PubChem BioAssay (NCATS).

In assay [1] the target is Guanine nucleotide-binding protein G(i) subunit alpha-1 (Homo sapiens) (UniProt P63096). The assay can be described thus: qHTS Assay for Inhibitors of RGS12 GoLoco Motif Activity (Green Fluorophore) (AID 879).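 Also: 0% = labeled peptide with Gαi1 and full inhibition = labeled peptide alone without protein; negative values mean loss of peptide binding seen as reduced polarization.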 A digest of the protocol:
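Fluorescence polarization assay: 50 nM Gαi1 with 10 nM FITC-labeled RGS12 GoLoco peptide in 10 mM Tris pH 7.5, 150 mM NaCl, 0.1 mM GDP, 0.05% NP40, 10 min at room temperature with compound.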
(qHTS replaces the single test concentration by a dilution series.)

The nature of assay [2]: qHTS Assay for Identification of Small Molecule Antagonists for NFkB Signaling Pathway (AID 895; active = well fitted inhibition curve with a large enough effect in the signal ratio, with a control signal flat, not every such curve was filed as active; the % refers to the signal ratio; also: % is scaled to controls: 0 for no effect and ±100 for the full control effect). A digest of the protocol:
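NFkB-bla ME-180 cervical carcinoma cells with beta-lactamase reporter under NFkB response element; compounds added, then TNF alpha at 10 pM final (EC50), 5 h at 37 C. LiveBLAzer substrate 2 h, room temperature; emission 460/530 nm at 405 nm excitation.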

The nature of assay [3]: Confirmation and Secondary Assay for Modulators of Hemoglobin Beta Chain Splicing at IVS2 654 locus (AID 910).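 Also: per-well total GFP intensity by laser scanning cytometry after 2-day treatment; % of control where 0% means no effect.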 A digest of the protocol:
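HeLa cells stably carrying EGFP interrupted by mutant beta-globin IVS2-654 intron (CMV-driven) were treated with compound for 2 days at 37C; corrected splicing was scored as total peak GFP intensity per well (488 nm excitation, 500-520 nm emission).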

The nature of assay [4]: qHTS Assay for Identification of Small Molecule Agonists for Thrombopoietin (TPO) Signaling Pathway (AID 917). Also: % is scaled to controls: 0 for no effect and ±100 for the full control effect. A digest of the protocol: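 Murine Ba/F3 cells stably expressing human TPO receptor and a Glycoprotein IIb promoter–luciferase reporter were IL-3-starved overnight, then treated with compounds plus TPO (26 pM final, its EC50) for 24 hrs at 37 C; luminescence was read.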

Assay [5] is described as follows: Confirmation and Secondary Assay for Modulators of Hemoglobin Beta Chain Splicing at IVS2 705 locus (AID 930).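 Also: HeLa cells stably expressing the EGFP-705 splicing reporter; GFP fluorescence per well restored by corrected splicing of the IVS2-705 intron in EGFP; series mostly up to about 46 µM; % of control where 0% means no effect.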 A digest of the protocol: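 First, HeLa EGFP-705 cells are seeded at 500/well in Optimem with 2% FCS and left overnight. Next, compound or DMSO is added for 2 days. Finally wells are laser-scanned and total peak GFP intensity scored.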
Assay [6] concerns the target Muscarinic acetylcholine receptor M1 (Rattus norvegicus) (UniProt P08482). The experiment in a line: qHTS Assay for Antagonists of Acetylcholine Muscarinic M1 Receptor: Kinetic Measurement of Intracellular Calcium Response (AID 943).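 Also: Fluo-4 calcium signal as peak divided by basal fluorescence over 4 min; series mostly up to about 35 µM; nearly all actives have a fitted effect of over 75% in size.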 A digest of the protocol:
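Rat M1-CHO cells, 2000/well, overnight → Fluo-4 no-wash dye with probenecid, 1 h 37C → compound 10 min, room temp → basal read 6 s → carbachol EC80 (100 nM) → 4 min kinetic read; peak/basal.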

The target is the same in assay [7]. The assay can be described thus: qHTS Assay for Antagonists of Acetylcholine Muscarinic M1 Receptor: Measurement of IP-One Response (AID 944). Also: nearly all actives have a fitted effect of over 75% in size. A digest of the protocol:
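M1-CHO (rat), 2000 cells/well, overnight recovery; cpd 10 min; carbachol EC80 (200 nM), 30 min, HEPES buffer + 50 mM LiCl pH 7.4; IP-One HTRF, Ex 337, Em 620/665 nm.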

Assay [8] addresses Cytochrome P450 3A4 (Homo sapiens) (UniProt P08684). The experiment in a line: qHTS Assay for Activators of Cytochrome P450 3A4 (AID 885). Also: nearly all actives have a fitted effect of over 65% in size. A digest of the protocol: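 Quantitative HTS format: compounds preincubated with 20nM human CYP3A4 and Luciferin-PPXE substrate at KM, reaction started by NADPH regeneration, stopped after 60 min, luciferase luminescence read 20 min later.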

Assay [9] shares this target. The assay can be described thus: qHTS Assay for Inhibitors and Substrates of Cytochrome P450 3A4 (AID 884). Also: series mostly up to about 57 µM; % is scaled to controls: 0 for no effect and ±100 for the full control effect; nearly all actives have a fitted effect of over 50% in size. A digest of the protocol:
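20 nM human CYP3A4 with 25 uM Luciferin-PPXE (at KM) in 200 mM KPO4, preincubated 10 min with compound; NADPH regeneration started a 60 min RT reaction. Luciferin detected by luminescence, normalized to 57 uM ketoconazole as full inhibition.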

Assay [10] can be described thus: qHTS Assay for Identification of Small Molecule Agonists for Hypoxia Response Element Signaling Pathway (AID 914; active = well fitted activation curve with a large enough effect in the signal ratio, with a control signal flat, not every such curve was filed as active; the % refers to the signal ratio; also: % of control where 0% means no effect). To be noted: ME-180 (cervical carcinoma) HRE-bla reporter, beta-lactamase ratio, CoCl2, 17 h; activation: stronger effect = higher value. A digest of the protocol:
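Positive modulation of EC50 CoCl2-induced hypoxia response element signaling is measured in ME-180 cells with a beta-lactamase reporter. Compounds are titrated, incubation runs 17 hours, and %Activity derives from the blue/green ratio.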

Assay [11] concerns the target Cytochrome P450 2C19 (Homo sapiens) (UniProt P33261). The experiment in a line: qHTS Assay for Inhibitors and Substrates of Cytochrome P450 2C19 (AID 899). Also: potency is read from the fitted curve at half-maximal effect; nearly all actives have a fitted effect of over 60% in size. A digest of the protocol: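 NADPH-dependent conversion of Luciferin-H EGE (10uM, at KM) by 5nM enzyme in 50mM KPO4, 60 min at 37C following 10 min compound preincubation. Stopped with luciferin detection buffer; luminescence read after 20 min.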

In assay [12] the target is Cytochrome P450 2D6 (Homo sapiens) (UniProt P10635). The experiment in a line: qHTS Assay for Inhibitors and Substrates of Cytochrome P450 2D6 (AID 891). Also: nearly all actives have a fitted effect of over 60% in size. Also: potency is read from the fitted curve at half-maximal effect. A digest of the protocol:
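Human CYP2D6 (5 nM) with 30 uM Luciferin-ME EGE (at Km) in 100 mM KPO4, compound preincubated 10 min, then NADPH regeneration system for 60 min at room temperature. Luciferin read by luminescence; normalized to 1.43 uM quinidine.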

Assay [13] can be described thus: qHTS Assay for Identification of Small Molecule Antagonists for Thrombopoietin (TPO) Signaling Pathway (AID 918). Also: potency is read from the fitted curve at half-maximal effect; nearly all actives have a fitted effect of over 60% in size. To be noted: TPO-dependent cell signaling reporter, antagonist mode. A digest of the protocol: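 Ba/F3 (murine, hTPO-R, GPIIb-luc reporter); overnight IL-3 withdrawal; cpd + TPO 26 pM final (EC50); 24 h 37 C/5% CO2; Steadylite luminescence after 10 min RT.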

The target of assay [14] is Cytochrome P450 2C9 (Homo sapiens) (UniProt P11712). The assay can be described thus: qHTS Assay for Inhibitors and Substrates of Cytochrome P450 2C9 (AID 883). Also: % is scaled to controls: 0 for no effect and ±100 for the full control effect; nearly all actives have a fitted effect of over 60% in size. A digest of the protocol: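 A luminogenic readout tracked human CYP2C9 (10nM) converting deoxyluciferin (100uM, at KM) in 25mM KPO4 during 60 min at 37C with regenerated NADPH. Values normalized to 57uM sulphaphenazole as complete inhibition.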
Chain of Cytochrome P450 2C9 (Homo sapiens) (P11712 whole entry, looked up): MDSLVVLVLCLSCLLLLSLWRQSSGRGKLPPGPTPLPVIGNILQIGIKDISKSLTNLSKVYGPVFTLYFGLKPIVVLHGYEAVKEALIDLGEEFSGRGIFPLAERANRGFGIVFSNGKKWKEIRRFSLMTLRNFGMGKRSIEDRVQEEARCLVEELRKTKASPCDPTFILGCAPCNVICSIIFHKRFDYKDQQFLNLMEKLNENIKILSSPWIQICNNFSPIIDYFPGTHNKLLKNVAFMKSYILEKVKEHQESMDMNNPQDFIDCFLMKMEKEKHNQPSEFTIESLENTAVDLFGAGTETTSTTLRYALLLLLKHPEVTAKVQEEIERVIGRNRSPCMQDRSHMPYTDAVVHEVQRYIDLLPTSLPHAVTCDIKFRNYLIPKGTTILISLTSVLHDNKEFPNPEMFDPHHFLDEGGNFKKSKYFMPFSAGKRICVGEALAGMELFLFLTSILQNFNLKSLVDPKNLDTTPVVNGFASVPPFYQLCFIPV

Several values for one entry are separate records, joined by “and”; a condition that tells them apart may be missing. Identical values can stand only once. Unmarked numbers belong to inactive results. Records with an inconclusive call do not appear. Activity calls are given as the source filed them. Unless noted, calls follow the shape of the dose curve; as a rule, active = well fitted curve in the direction sought with a large enough effect; inconclusive = small, poorly fitted or top-dose-only effect, or another doubt; inactive = no such curve, though single readings can be large; an effect the other way counts as inactive or inconclusive.

Chain of Guanine nucleotide-binding protein G(i) subunit alpha-1 (Homo sapiens) (P63096 whole entry, looked up): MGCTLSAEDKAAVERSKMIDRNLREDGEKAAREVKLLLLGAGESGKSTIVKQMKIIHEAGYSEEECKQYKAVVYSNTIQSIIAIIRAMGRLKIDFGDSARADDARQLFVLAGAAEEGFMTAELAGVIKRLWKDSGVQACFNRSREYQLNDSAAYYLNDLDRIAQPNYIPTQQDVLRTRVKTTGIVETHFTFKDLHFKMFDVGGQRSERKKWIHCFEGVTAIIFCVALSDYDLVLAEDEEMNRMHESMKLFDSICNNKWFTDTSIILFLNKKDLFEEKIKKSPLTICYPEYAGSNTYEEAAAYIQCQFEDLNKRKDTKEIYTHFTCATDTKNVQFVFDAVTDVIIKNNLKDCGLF
Chain of Muscarinic acetylcholine receptor M1 (Rattus norvegicus) (P08482 whole entry, looked up): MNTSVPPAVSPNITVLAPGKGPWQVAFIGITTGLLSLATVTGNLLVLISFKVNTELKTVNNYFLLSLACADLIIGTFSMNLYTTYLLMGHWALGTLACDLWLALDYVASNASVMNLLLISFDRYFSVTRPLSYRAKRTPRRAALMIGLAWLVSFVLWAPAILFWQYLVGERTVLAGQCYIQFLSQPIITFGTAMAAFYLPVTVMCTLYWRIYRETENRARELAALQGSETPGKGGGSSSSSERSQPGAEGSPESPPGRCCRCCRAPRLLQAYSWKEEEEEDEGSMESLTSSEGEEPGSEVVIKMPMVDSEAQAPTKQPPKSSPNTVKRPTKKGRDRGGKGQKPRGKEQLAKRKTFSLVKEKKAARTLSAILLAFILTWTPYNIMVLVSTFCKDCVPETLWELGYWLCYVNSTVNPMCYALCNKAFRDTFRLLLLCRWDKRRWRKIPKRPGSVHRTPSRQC
Chain of Cytochrome P450 3A4 (Homo sapiens) (P08684 whole entry, looked up): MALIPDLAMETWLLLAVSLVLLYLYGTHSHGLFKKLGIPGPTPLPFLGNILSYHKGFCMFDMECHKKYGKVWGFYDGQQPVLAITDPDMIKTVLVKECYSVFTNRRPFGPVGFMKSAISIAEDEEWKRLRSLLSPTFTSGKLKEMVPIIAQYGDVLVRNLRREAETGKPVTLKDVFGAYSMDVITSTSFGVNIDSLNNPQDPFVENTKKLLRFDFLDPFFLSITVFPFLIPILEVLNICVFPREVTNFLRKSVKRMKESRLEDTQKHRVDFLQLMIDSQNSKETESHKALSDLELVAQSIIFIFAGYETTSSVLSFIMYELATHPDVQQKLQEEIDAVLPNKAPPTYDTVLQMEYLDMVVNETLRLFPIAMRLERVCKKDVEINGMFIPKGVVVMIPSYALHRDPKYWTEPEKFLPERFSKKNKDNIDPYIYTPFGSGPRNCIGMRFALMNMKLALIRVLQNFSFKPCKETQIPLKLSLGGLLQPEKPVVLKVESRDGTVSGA
Chain of Cytochrome P450 2D6 (Homo sapiens) (P10635 whole entry, looked up): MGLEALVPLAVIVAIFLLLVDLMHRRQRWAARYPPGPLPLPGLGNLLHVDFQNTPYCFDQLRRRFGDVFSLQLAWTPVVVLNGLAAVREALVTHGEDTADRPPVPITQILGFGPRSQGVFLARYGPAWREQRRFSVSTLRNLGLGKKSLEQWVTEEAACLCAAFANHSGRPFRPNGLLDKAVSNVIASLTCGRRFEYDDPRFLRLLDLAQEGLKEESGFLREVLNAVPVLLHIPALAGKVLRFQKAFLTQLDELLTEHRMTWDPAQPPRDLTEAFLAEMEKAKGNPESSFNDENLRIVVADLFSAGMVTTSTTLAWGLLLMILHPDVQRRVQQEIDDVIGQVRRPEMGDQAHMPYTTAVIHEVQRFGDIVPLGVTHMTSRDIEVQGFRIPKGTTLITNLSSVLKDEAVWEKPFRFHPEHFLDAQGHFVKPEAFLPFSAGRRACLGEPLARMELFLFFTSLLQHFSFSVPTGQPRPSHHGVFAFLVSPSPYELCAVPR
Chain of Cytochrome P450 2C19 (Homo sapiens) (P33261 whole entry, looked up): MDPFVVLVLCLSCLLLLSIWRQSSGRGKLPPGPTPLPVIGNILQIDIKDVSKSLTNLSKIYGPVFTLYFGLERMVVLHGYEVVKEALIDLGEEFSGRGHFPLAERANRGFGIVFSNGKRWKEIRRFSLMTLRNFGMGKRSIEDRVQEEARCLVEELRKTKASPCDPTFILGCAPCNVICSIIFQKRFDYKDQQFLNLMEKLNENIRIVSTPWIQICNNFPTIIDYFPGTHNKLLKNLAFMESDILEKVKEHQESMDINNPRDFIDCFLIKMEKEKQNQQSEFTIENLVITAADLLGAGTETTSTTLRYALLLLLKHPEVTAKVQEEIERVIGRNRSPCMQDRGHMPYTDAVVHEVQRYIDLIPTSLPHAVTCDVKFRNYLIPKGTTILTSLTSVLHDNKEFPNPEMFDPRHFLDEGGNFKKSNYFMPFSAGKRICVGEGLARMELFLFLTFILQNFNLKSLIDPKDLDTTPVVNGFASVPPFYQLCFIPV

As to `CCCCNc1cc(C(=O)O)cc(S(N)(=O)=O)c1Oc1ccccc1`, the compound was called inactive in assay [1] and in assay [4]. The Potency entry in assay [2], in assay [3], in [5], in [6] and in assay [7] was “inactive” each time.

With `Cc1cnc(NC(=O)C2=C(O)c3ccccc3S(=O)(=O)N2C)s1`, in assay [1], the call was inactive. In addition, the Potency entry in assay [2], in assay [3] and in assay [5] was “inactive” each time.

On to `O=NN(CCCl)C(=O)NCCCl`, for which the result in [1] and in assay [4] was inactive. Besides, the Potency result in [3] and in assay [5] was “inactive” throughout.

In the case of `CNC[C@H](O)c1cccc(O)c1`, the compound was called inactive in [1] and in [4]. Also, the Potency result in assay [6] and in assay [7] was “inactive” each time.

Regarding `NCCc1ccc(O)c(O)c1`, the outcome in [1] was inactive. In addition, the Potency entry in assay [3], in assay [5], in assay [6] and in [7] was “inactive” throughout.

For the compound `CCc1ccc(CCOc2ccc(CC3SC(=O)NC3=O)cc2)nc1` (centres undefined), the call in assay [8] was inactive. For the same compound, the Potency result in assay [3] and in [5] was “inactive” in each case.

For the compound `CC(C[N+](C)(C)C)OC(N)=O` (centres undefined), the Potency result in assay [9], in assay [3] and in assay [5] was “inactive” throughout.

For the compound `N#Cc1ccc(C(c2ccc(C#N)cc2)n2cncn2)cc1`, the activation in assay [10] was -2.88%.

For the compound `Cc1ccc2c(c1)C(=O)[C@@]1(O)CCN(c3ccccc3)C1=N2`, the Potency in [11] is 7.94 µM (active).

Consider `CCN(CC)CCCC(C)Nc1nc(C)cc(Nc2ccc3nc(C)cc(N)c3c2)n1` (centres undefined), for which, in [9], the Potency result was “inactive”.

In the case of `CCN(CC)CCCC(C)Nc1ccnc2cc(Cl)ccc12` (centres undefined), the Potency result in assay [3] and in [5] was “inactive” each time.

Consider `CCCc1nn(C)c2c(=O)[nH]c(-c3cc(S(=O)(=O)N4CCN(C)CC4)ccc3OCC)nc12`, for which the Potency entry in assay [3] and in [5] was “inactive” in each case.

As for `CCn1cc(C(=O)O)c(=O)c2cc(F)c(N3CCNC(C)C3)c(F)c21` (centres undefined), the Potency entry in assay [9], in assay [3] and in assay [5] was “inactive” each time.

Turning to `Cc1cc2c(C(C)C)c(O)c(O)c(C=O)c2c(O)c1-c1c(C)cc2c(C(C)C)c(O)c(O)c(C=O)c2c1O`, the Potency entry in [3] and in assay [5] was “inactive” in each case.

In the case of `CCN(c1ccccc1)c1cc(NC)[n+](C)c(C)n1`, the Potency in [12] was 3.98 µM (active).

Consider `CN1CCN(CCCN2c3ccccc3Sc3ccc(C(F)(F)F)cc32)CC1`, for which the result in assay [1] was inactive. Besides, the Potency result in assay [3] and in assay [5] was “inactive” each time. Besides, the Potency in [13] was 15.8 µM (active).

On to `Cc1ccccc1C(OCCN(C)C)c1ccccc1` (centres undefined), for which the Potency result in assay [3] and in assay [5] was “inactive” in each case.

On to `NC(=O)c1ccc(-c2nc(-c3ccc4c(c3)OCO4)c(-c3ccccn3)[nH]2)cc1`, for which the compound was classed as inactive in [8].

On to `Cc1[nH]c(=O)c(C#N)cc1-c1ccncc1`, for which the result in assay [1] and in assay [4] was inactive.

`CC(C)(C)NCC(O)c1ccc(O)c(CO)c1` (centres undefined): the Potency result in [3] and in assay [5] was “inactive” each time.

For the compound `O=C(O)COCCN1CCN(C(c2ccccc2)c2ccc(Cl)cc2)CC1` (centres undefined), the Potency result in assay [3] and in [5] was “inactive” in each case.

Take `Nc1nc2ccc(OC(F)(F)F)cc2s1`: the result in assay [1] and in assay [4] was inactive.

Regarding `Cc1cn[nH]c1`, the result in [1] and in assay [4] was inactive.

Regarding `Cc1[nH]c(=O)c(C#N)cc1-c1ccc2nccn2c1`, the result in assay [1] and in assay [4] was inactive. The Potency entry in [7] was “inactive”.

Take `CCCc1nc2c(C)cc(-c3nc4ccccc4n3C)cc2n1Cc1ccc(-c2ccccc2C(=O)O)cc1`: the Potency entry in assay [3] and in [5] was “inactive” in each case.

For `COc1ccc2nc(S(=O)Cc3ncc(C)c(OC)c3C)[nH]c2c1` (centres undefined), the Potency entry in assay [14] and in [12] was “inactive” in each case. Also, the compound was called inactive in assay [8]. Moreover, the activation in assay [10] is -6.85% and -23.9%.
